Reference: publication PMC7819943, “Rice protein-binding microarrays: a tool to detect cis-acting elements near promoter regions in rice”
In all, about 39,000 sequences were measured (“fluorescence intensity (a.u.)”: median about 4,300, highest 2% from about 39,000 on). The entries come from a sample that favours the highest values as a whole.

Target: T1, OsSMF1 (Oryza sativa, UniProt Q6ZLB0 1-436)
T1 sequence: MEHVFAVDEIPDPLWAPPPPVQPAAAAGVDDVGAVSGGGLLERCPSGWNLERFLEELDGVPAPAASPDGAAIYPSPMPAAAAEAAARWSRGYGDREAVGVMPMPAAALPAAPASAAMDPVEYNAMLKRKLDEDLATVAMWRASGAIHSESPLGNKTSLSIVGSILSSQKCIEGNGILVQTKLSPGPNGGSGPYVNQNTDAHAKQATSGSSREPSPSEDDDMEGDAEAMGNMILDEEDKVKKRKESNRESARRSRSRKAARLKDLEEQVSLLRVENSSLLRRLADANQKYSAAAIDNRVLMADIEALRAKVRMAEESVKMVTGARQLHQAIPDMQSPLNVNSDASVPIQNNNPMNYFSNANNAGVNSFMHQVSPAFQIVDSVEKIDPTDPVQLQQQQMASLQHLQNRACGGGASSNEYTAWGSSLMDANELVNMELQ
Test: protein-binding microarray (RPBM); PBS, 2% BSA, 51.3 ng/ul salmon testes DNA, 50 uM zinc acetate, 200 nM TF, 25 C, 1 h; high values mean tight binding
Details: protein: recombinant; tags: N-terminal polyhistidine and DsRed monomer fusion (pET32a); chain copies: 2; label: CyDye5-dUTP incorporated in the synthesized complementary strand; 3' TTTTT single-stranded linker to array surface; dsDNA, one strand shown
Procedure, shortened: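 For the binding signal, per-feature fluorescence intensity was read in arbitrary units on an Axon 4000B scanner. Before scanning, a 2% BSA-blocked custom Agilent array made double-stranded with Cy5-dUTP was washed after 1 h at 25 °C with 200 nM protein and 50 µM zinc acetate. The proteins were Ni–NTA-purified transcription factors with N-terminal polyhistidine and DsRed fusions, expressed in E. coli BL21-CodonPlus.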

Sequence | binding signal
GCAGTTTGTCTCATGTGCTGCTGACTAGATATTGATCATACGGAGTCACCTAGTGCAG | 11400 fluorescence intensity (a.u.)
TTAATTATTAAATTCTTTTCACTGTCTACTACTTGTTCCGCGGAGTCACCTAGTGCAG | 22300 fluorescence intensity (a.u.)
AGTTGAGCTCCTTGTCATTGATGAAGCTGCTGCTATTCCACGGAGTCACCTAGTGCAG | 3740 fluorescence intensity (a.u.)
CCATATCATATTACTCCTACATGTGTACTACATTTATATTCGGAGTCACCTAGTGCAG | 3720 fluorescence intensity (a.u.)
GTTCAGCTATCAAAGTCCCTGAATAGTTTAGATTTACATTCGGAGTCACCTAGTGCAG | 14100 fluorescence intensity (a.u.)
CATCCTAACGGATTATTCTCTCAACCCCACGAACCATTCACGGAGTCACCTAGTGCAG | 19200 fluorescence intensity (a.u.)
ATATATACTCCAAGCTCGGTGAGCCAGCATCACCACCAACCGGAGTCACCTAGTGCAG | 3220 fluorescence intensity (a.u.)
TGTTTCTTTTCTTCAGACTAGTCACCTACGGTTTACTATTCGGAGTCACCTAGTGCAG | 3720 fluorescence intensity (a.u.)
TCGATCTGCACATGTGCACGCGCATGTGTCGTCGGCTTAGCGGAGTCACCTAGTGCAG | 3230 fluorescence intensity (a.u.)
GTTTTCGCTTGTACTTCACAGGCTGATCACGGTCAGTACTCGGAGTCACCTAGTGCAG | 48700 fluorescence intensity (a.u.)
ATGAAGGATGCTTAAAAGTCTATTTTGCCTCGGCAAAATACGGAGTCACCTAGTGCAG | 28700 fluorescence intensity (a.u.)
GAGGGTTCTTGATGCGTGACCTGATGCGGGAGGCGTATTGCGGAGTCACCTAGTGCAG | 39200 fluorescence intensity (a.u.)
ACAAACCGAGGAGGAGGAGGAGGGCCCACCAGCCACCACGCGGAGTCACCTAGTGCAG | 3310 fluorescence intensity (a.u.)
TCGCACCAAGAATTGTTCACCTACCTTCAAAGTTCCAACACGGAGTCACCTAGTGCAG | 63300 fluorescence intensity (a.u.)
GCATGCTCTCCGTGCCGTATGCGCTGTCGTAGGGCAGGTGCGGAGTCACCTAGTGCAG | 3760 fluorescence intensity (a.u.)
TTCCAGTCCACCGTGGCGGTGGCGCGTCAGCTTTCCAGCCCGGAGTCACCTAGTGCAG | 12000 fluorescence intensity (a.u.)
CTTTCTTTCTTTCTTTGTGCCCAACTCTGACACGACTCACCGGAGTCACCTAGTGCAG | 5180 fluorescence intensity (a.u.)
TTAATACAAATCCGTTGCATCACACGAGTCATATGCTAGTCGGAGTCACCTAGTGCAG | 5010 fluorescence intensity (a.u.)
CGCGGCAGATCCGCTGGTTGTGGCGGCGTCAGCGGTAGCCCGGAGTCACCTAGTGCAG | 4030 fluorescence intensity (a.u.)
CTGCAGTACAACAAACATGATAGTACTTGAAATCATCTTGCGGAGTCACCTAGTGCAG | 27400 fluorescence intensity (a.u.)

Sequence | binding signal
TCCACCCCACGTCCTCCTCCTCCCCAGCAGTCCCACCCGCCGGAGTCACCTAGTGCAG | 3570 fluorescence intensity (a.u.)
GTGCCATCTAAGCGTCACGTCAAACACCACATACCAGGTCCGGAGTCACCTAGTGCAG | 3140 fluorescence intensity (a.u.)
GATTCAAGGTTGAGAGGACCTAAGATGTCCAATGATGTGTCGGAGTCACCTAGTGCAG | 3470 fluorescence intensity (a.u.)
TAGGATGCCACGTCATCTCTCCCTTCCCCTCTCTCTCTCCCGGAGTCACCTAGTGCAG | 27000 fluorescence intensity (a.u.)
GTGCGCGCGGTGCTTAGGCAGACGCGGCCCAGATCGGCGCCGGAGTCACCTAGTGCAG | 40500 fluorescence intensity (a.u.)
AACGGGGCCTCGTAGCAACAGCTCTGACGCACGTGACCTCCGGAGTCACCTAGTGCAG | 5400 fluorescence intensity (a.u.)
TTATAAATTAAATTTTATGTAATGAAAATAATATCATTGGCGGAGTCACCTAGTGCAG | 3900 fluorescence intensity (a.u.)
TGCAAATTTTCAAAATCGACTACCAGTAGATGTTTACTCCCGGAGTCACCTAGTGCAG | 14000 fluorescence intensity (a.u.)
GCCATTGATGACAAAGACAACCTGGAAGATTACTGTTGCACGGAGTCACCTAGTGCAG | 64300 fluorescence intensity (a.u.)
ATTTTATTGCCACATAAGCGCCACGTCAATGCCACGTGGGCGGAGTCACCTAGTGCAG | 56000 fluorescence intensity (a.u.)
CTTGTGGCCGGCGCAGCCGCCGCACCCCTCCGACGTGTTCCGGAGTCACCTAGTGCAG | 5380 fluorescence intensity (a.u.)
ACTCCGGTTTTATCCGACGTGGCAGCTGACTCAGCATGGGCGGAGTCACCTAGTGCAG | 44300 fluorescence intensity (a.u.)
CCGGGGTGTCAGAAATCCAGGCCCACCCGTCAGCGACGCGCGGAGTCACCTAGTGCAG | 4130 fluorescence intensity (a.u.)
ATGTTTAGTTCCACGTCAAAATTGGAAGTTTGAAGAAATTCGGAGTCACCTAGTGCAG | 3980 fluorescence intensity (a.u.)
GAGAAATGACGACACATCCTCTCGAGTGATCAGGATCCGTCGGAGTCACCTAGTGCAG | 3590 fluorescence intensity (a.u.)
ATCAGCAAGAATGCGAGGGAGACGGCGGAGAGCTCGGGAACGGAGTCACCTAGTGCAG | 43000 fluorescence intensity (a.u.)
GGCGGCGATGGCGGCCGTGCTGACGGACGATTTCCTGCTCCGGAGTCACCTAGTGCAG | 3220 fluorescence intensity (a.u.)
CTGCTGCCGTCGCAGAAGGTGCTGACATGGCCAGGGGTGGCGGAGTCACCTAGTGCAG | 45300 fluorescence intensity (a.u.)
ACGGCGACAGCGTGGAGCTCCACGACGGCAGCGACGTCGGCGGAGTCACCTAGTGCAG | 3590 fluorescence intensity (a.u.)
GGCTTAAGTCAAGCTAATTTTAGATATTTATTATTTTGTGCGGAGTCACCTAGTGCAG | 3900 fluorescence intensity (a.u.)

Sequence | binding signal
GATGACGACGGCGATGACGGCGGGGCGGTTTGGAGCGGGGCGGAGTCACCTAGTGCAG | 4720 fluorescence intensity (a.u.)
CCGTTGAATGTGCCAGACAAACTGAGTGTAATTTAATATTCGGAGTCACCTAGTGCAG | 65100 fluorescence intensity (a.u.)
GCGGCCTATTGTTAGCGAGGAGTCACCCAGATTCTTCTCCCGGAGTCACCTAGTGCAG | 6870 fluorescence intensity (a.u.)
CAGGTGTGTCCATTGAATTGAATTGAATTGAAACTATTGACGGAGTCACCTAGTGCAG | 60900 fluorescence intensity (a.u.)
GCCGCGCCGTCCTGTGTGTGCGTGGCGCCAATGCATGCTACGGAGTCACCTAGTGCAG | 3590 fluorescence intensity (a.u.)
CGCACGATGATCATGTGTTGGTGTTGGCATGCAATGCAACCGGAGTCACCTAGTGCAG | 3780 fluorescence intensity (a.u.)
TATGACATGTGGGCCAACTGCCAAGCAGCCTTACTTGACGCGGAGTCACCTAGTGCAG | 3360 fluorescence intensity (a.u.)
AAAACGACCGGTTTTGACGTAAATCCACAAGGCGTTATGACGGAGTCACCTAGTGCAG | 58400 fluorescence intensity (a.u.)
AAACGATAATATACCTTGTATAGTCATCCAACTCTTATTTCGGAGTCACCTAGTGCAG | 3630 fluorescence intensity (a.u.)
GCCGCTTTTGCGAATTTTGCACGTAGACCCCTTGCCGCCCCGGAGTCACCTAGTGCAG | 3330 fluorescence intensity (a.u.)
TGCTTCTGATACTCACGTATATTTCATACACACGTGAATGCGGAGTCACCTAGTGCAG | 3210 fluorescence intensity (a.u.)
TTGGGGAAAAGTTTTGAGTTTGATTGTCACATCGGATATACGGAGTCACCTAGTGCAG | 53000 fluorescence intensity (a.u.)
AATTATCTTGAAGCACCTCAACTCAACCTGATGTCATACACGGAGTCACCTAGTGCAG | 4390 fluorescence intensity (a.u.)
GAGACCGTTCTGAATTTCTGAGACTGATACATATTTGATGCGGAGTCACCTAGTGCAG | 40300 fluorescence intensity (a.u.)
CTCCTAGCAGCAACAGGGCCACGTTTGCTCTGCGAACAGGCGGAGTCACCTAGTGCAG | 4590 fluorescence intensity (a.u.)
TTTGACATAGATGTGTTCCTCTAATGACATAGATGTGTTCCGGAGTCACCTAGTGCAG | 3230 fluorescence intensity (a.u.)
AAGAGTCGGGTTGTGCTGACCCAAAAGCACGACAGCCCATCGGAGTCACCTAGTGCAG | 3250 fluorescence intensity (a.u.)
ATGGTGGTTGTGTCTTATATTTTGGAATGGAGGGACTTATCGGAGTCACCTAGTGCAG | 21300 fluorescence intensity (a.u.)
